In the supplement of paper PMC9925115:

These compounds were tested on FLX1 + dox-induced PRKAR1A G325D (assay: difference in log2 fold change of viability vs plate median (dox-induced PRKAR1A G325D minus uninduced); higher = compound less effective when PKA is inhibited). Details: concentration: not stated (2 or 5 uM); 5 days.
Experimental: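 For each plate a log2 fold change vs the plate median was derived, and the values without dox were subtracted from those with dox, averaged over three biological replicates.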

| Structure (SMILES) | difference in log2 fold change of viability |
| --- | --- |
| NC1(c2ccc(-c3nc4ccn5c(=O)[nH]nc5c4cc3-c3ccccc3)cc2)CCC1 | 0.0391 |
| Cc1c(CN2CCN(C(=O)[C@H](C)O)CC2)sc2c(N3CCOCC3)nc(-c3cnc(N)nc3)nc12 [Apitolisib (GDC-0980, RG7422)] | 0.628 |
| CS(=O)(=O)CCNCc1ccc(-c2ccc3ncnc(Nc4ccc(OCc5cccc(F)c5)c(Cl)c4)c3c2)o1 [Lapatinib] | 0.129 |
| CCOC(=O)c1cnc2ccc(-c3cncc(NS(=O)(=O)c4ccccc4)c3)cn12 | 0.663 |
| Cc1ccc(-n2nc(C(C)(C)C)cc2NC(=O)Nc2ccc(OCCN3CCOCC3)c3ccccc23)cc1 [Doramapimod (BIRB 796)] | 0.496 |
| CO[C@H]1C[C@@H]2CC[C@@H](C)[C@@](O)(O2)C(=O)C(=O)N2CCCC[C@H]2C(=O)O[C@H]([C@H](C)C[C@@H]2CC[C@@H](OC(=O)C(C)(CO)CO)[C@H](OC)C2)CC(=O)[C@H](C)/C=C(\C)[C@@H](O)[C@@H](OC)C(=O)[C@H](C)C[C@H](C)/C=C/C=C/C=C/1C | 0.457 |
| CC[C@@H]1C(=O)N(C)c2cnc(Nc3ccc(C(=O)NC4CCN(C)CC4)cc3OC)nc2N1C1CCCC1 | 0.0323 |
| COc1cc2ncnc(Nc3cccc(Cl)c3)c2cc1OC [AG-1478 (Tyrphostin AG-1478)] | 0.0422 |
| CS(=O)(=O)CCNCc1ccc(-c2ccc3ncnc(Nc4ccc(OCc5cccc(F)c5)c(Cl)c4)c3c2)o1 | 0.519 |
| Oc1c2ccccc2c2c3c(cccc13)N=N2 | 0.149 |
| CNc1nc(Nc2cn(C(C)(C)C#N)nc2C)ncc1C(F)(F)F | 0.145 |
| Cc1ccccc1CN1C2=NCCN2C(=O)C2=C1CCN(Cc1ccccc1)C2 [TIC10 Analogue] | -0.0375 |
| C=CC(=O)N1CCC[C@@H](n2nc(-c3ccc(Oc4ccccc4)cc3)c3c(N)ncnc32)C1 | -2.14 |
| Cc1nc(Nc2ncc(C(=O)Nc3c(C)cccc3Cl)s2)cc(N2CCN(CCO)CC2)n1 [Dasatinib] | 0.18 |
| CO[C@H]1C[C@@H]2CC[C@@H](C)[C@@](O)(O2)C(=O)C(=O)N2CCCC[C@H]2C(=O)O[C@H]([C@H](C)C[C@@H]2CC[C@@H](OCCO)[C@H](OC)C2)CC(=O)[C@H](C)/C=C(\C)[C@@H](O)[C@@H](OC)C(=O)[C@H](C)C[C@H](C)/C=C/C=C/C=C/1C [Everolimus (RAD001)] | -1.32 |
| Cc1cc(Nc2nc(N[C@@H](C)c3ccc(F)cc3)c(C#N)cc2F)n[nH]1 | -0.0432 |
| Cc1[nH]c(/C=C2\C(=O)Nc3ccccc32)c(C)c1CCC(=O)O [Orantinib (TSU-68, SU6668)] | 0.216 |
| CC(C)c1cnn2c(NCc3ccccc3)cc(NCCCCCCN)nc12 | -0.0617 |
| CCS(=O)(=O)Nc1ccc2c(c1)/C(=C(/Nc1ccc(CN3CCCCC3)cc1)c1ccccc1)C(=O)N2 [Hesperadin] | -0.105 |
| O=C(NCCCNc1nc(Nc2cccc(NC(=O)N3CCCC3)c2)ncc1I)c1cccs1 | 0.621 |

| Structure (SMILES) | difference in log2 fold change of viability |
| --- | --- |
| COc1cc2ncnc(Nc3ccc(O)c(Br)c3)c2cc1OC | -0.279 |
| CC(C)(C)c1cc(NC(=O)Nc2ccc(-c3cn4c(n3)sc3cc(OCCN5CCOCC5)ccc34)cc2)no1 [Quizartinib (AC220)] | 0.254 |
| Cc1cc(CS(=O)(=O)c2ccccc2)cc(OCc2ccc(CN3CCC[C@@H]3CO)cc2)c1 | 0.461 |
| CS(=O)(=O)c1cccc(CNc2nc(Nc3ccc4c(c3)CCC(=O)N4)ncc2C(F)(F)F)c1 | -0.0481 |
| Clc1ccc(Nc2nnc(Cc3ccncc3)c3ccccc23)cc1 [Vatalanib (PTK787) 2HCl] | 0.168 |
| N#Cc1c(NC(=O)c2cccc3ccccc23)sc2c1CCCC2 [JNK Inhibitor IX] | 0.317 |
| Cc1[nH]nc2ccc(-c3cncc(OC[C@@H](N)Cc4ccccc4)c3)cc12 | 0.18 |
| CC(C)(C)c1ccc(S(=O)(=O)/C=C/C#N)cc1 | 0.145 |
| COc1cc2ncnc(Nc3ccc(F)c(Cl)c3)c2cc1OCCCN1CCOCC1 [Gefitinib (ZD1839)] | -0.198 |
| O=C(NCc1ccccc1)c1csc(Nc2ccncn2)n1 [Thiazovivin] | 0.59 |
| O=C(c1ccc(/C=C/c2n[nH]c3ccccc23)cc1)N1CCNCC1 | -0.0816 |
| C=CC(=O)Nc1cccc(Oc2nc(Nc3ccc(N4CCN(C)CC4)cc3)ncc2Cl)c1 | -0.131 |
| Cc1ccc(NC(=O)c2ccc(CN3CCN(C)CC3)cc2)cc1Nc1nc(-c2cccnc2)cs1 [Masitinib (AB1010)] | 0.682 |
| Cc1c(NC(=O)c2ccc(C(C)(C)C)cc2)cccc1-c1cn(C)c(=O)c(Nc2ccc(C(=O)N3CCOCC3)cc2)n1 | 0.119 |
| COc1cc(Nc2ncc(F)c(Nc3ccc4c(n3)NC(=O)C(C)(C)O4)n2)cc(OC)c1OC | -0.353 |
| NC(=O)Nc1cc(-c2cccc(F)c2)sc1C(=O)N[C@H]1CCCNC1 | -0.12 |
| O=C(Nc1cccc(Nc2ncc(Br)c(NCCc3cnc[nH]3)n2)c1)N1CCCC1 | 0.799 |
| Cc1cc(O)c2c(c1)C(=O)c1cccc(O)c1C2=O [Chrysophanic Acid] | 0.0332 |
| CC1(COc2ccc3c(c2)ncn3-c2ccc3cccc(N4CCC(N)CC4)c3n2)COC1 | -0.0241 |
| O=C(NC(NC(=S)Nc1ccc(F)c([N+](=O)[O-])c1)C(Cl)(Cl)Cl)C(c1ccccc1)c1ccccc1 (stereo not given) | 0.101 |
